L3MBTL1 block: L3MBTL1 (human) inhibition | Q9Y468 | AlphaScreen L3MBTL1–H3K9me1 peptide binding | Potency, µM (highest dose often 57.1 µM), usual class: inhibitors | hit rate 0.66% among 230,000; also: nearly all actives have a fitted effect of over 60% in size
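AlphaScreen proximity signal between nickel-chelate acceptor and streptavidin donor beads (final 10 ug/mL) reports binding of 50 nM L3MBTL1 to 75 nM biotin-H3 K9me1 peptide; complex incubated with compounds 30 min at room temperature; cefsulodin titration as control.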
HP1b chromo inh: blocks HP1-beta chromodomain binding to methylated histone tails; P83916; AlphaScreen HP1-beta / biotin-H3K9me3 peptide binding; Potency, µM (doses to about 114 µM), usual class: inhibitors; hit rate 0.56% among 390,000; AID 540317; also: nearly all actives have a fitted effect of over 70% in size
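HP1-beta protein (50 nM final) preincubated 30 min at room temperature with biotinylated H3(1-18)K9me3 peptide (50 nM) in PBS pH 7.4, 0.01% Tween-20, then compound added for 30 min. AlphaScreen streptavidin donor/nickel chelate acceptor beads (10 ug/mL final), 30 min dark, luminescence read.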
JMJD2A Tudor inh: JMJD2A Tudor domain (human) inhibition. O75164. AlphaScreen JMJD2A-Tudor / H3K4me3 peptide binding. Potency, µM (series often up to 114 µM), hits mostly inhibitors. hit rate 4.4% among 390,000. AID 504339; also: nearly all actives have a fitted effect of over 50% in size
Target sequence (O75164 whole entry, looked up, the tested form may be a part): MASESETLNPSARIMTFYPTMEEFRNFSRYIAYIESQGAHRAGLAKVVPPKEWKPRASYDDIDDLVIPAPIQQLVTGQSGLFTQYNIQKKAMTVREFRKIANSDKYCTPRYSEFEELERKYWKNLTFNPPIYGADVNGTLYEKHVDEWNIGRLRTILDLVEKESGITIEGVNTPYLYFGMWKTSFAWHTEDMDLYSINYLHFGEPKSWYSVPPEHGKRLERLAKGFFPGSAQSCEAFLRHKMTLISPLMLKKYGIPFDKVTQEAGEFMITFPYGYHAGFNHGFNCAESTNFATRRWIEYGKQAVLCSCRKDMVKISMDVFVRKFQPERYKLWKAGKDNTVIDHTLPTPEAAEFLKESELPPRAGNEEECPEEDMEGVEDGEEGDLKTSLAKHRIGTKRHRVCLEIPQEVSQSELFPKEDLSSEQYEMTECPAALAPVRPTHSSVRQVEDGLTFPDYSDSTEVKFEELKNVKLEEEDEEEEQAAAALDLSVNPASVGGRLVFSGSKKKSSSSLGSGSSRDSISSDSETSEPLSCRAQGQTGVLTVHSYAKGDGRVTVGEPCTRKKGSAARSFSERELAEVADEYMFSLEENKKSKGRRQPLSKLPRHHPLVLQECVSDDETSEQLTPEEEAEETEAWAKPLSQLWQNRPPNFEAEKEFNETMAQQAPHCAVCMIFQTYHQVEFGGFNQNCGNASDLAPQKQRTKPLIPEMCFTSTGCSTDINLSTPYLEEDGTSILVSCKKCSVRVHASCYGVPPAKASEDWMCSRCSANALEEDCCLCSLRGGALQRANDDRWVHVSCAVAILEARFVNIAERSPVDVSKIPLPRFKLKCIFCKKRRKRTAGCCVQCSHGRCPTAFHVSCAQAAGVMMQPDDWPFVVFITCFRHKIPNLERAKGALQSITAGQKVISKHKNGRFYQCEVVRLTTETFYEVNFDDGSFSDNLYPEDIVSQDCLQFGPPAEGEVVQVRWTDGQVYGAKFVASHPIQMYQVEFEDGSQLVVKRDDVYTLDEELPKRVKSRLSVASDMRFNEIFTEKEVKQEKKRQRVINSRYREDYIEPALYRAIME
G9a block: G9a (human) methyltransferase inhibition. Potency, µM (top dose mostly 102 µM), most hits filed as inhibitors. G9a H3K9 monomethylation, AlphaScreen, 2 h. Q96KQ7. hit rate 8.8% among 350,000; also: nearly all actives have a fitted effect of over 75% in size
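G9a (20 nM) preincubated 15 min RT with compounds, then 500 nM biotinylated H3K9 peptide and 20 uM SAM added; 2 h RT reaction. Monomethyl-H3K9 product detected by AlphaScreen with anti-H3K9me1 antibody, streptavidin donor and anti-rabbit IgG acceptor beads.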
Sfp PPTase inh: Sfp phosphopantetheinyl transferase inhibition; hit rate 3.5% among 310,000; Potency, µM, hits mostly inhibitors; Biochemical Sfp PPTase activity, qHTS; Q9F4F7; AID 1490;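 also: the enzyme is Sfp with the accession as filed and its product quenches rhodamine fluorescence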
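Sfp 15 nM + cpd, 15 min RT; start w/ rhodamine-CoA 5 uM, BHQ-2-YbbR 12.5 uM (final); 50 mM Hepes pH 7.6, 10 mM MgCl2, 0.01% NP-40, 0.01% BSA; read 525/598 nm at 0 and 30 min.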
BAZ2B inh: blocks human BAZ2B. AlphaScreen BAZ2B-H3K14Ac peptide displacement. Q9UIF8. hit rate 4.4% among 360,000. AID 504333. Potency, µM (doses to about 114 µM), actives largely listed as inhibitors; also: nearly all actives have a fitted effect of over 60% in size
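Compounds, titrated to a top concentration of 110 uM, were incubated 30 min at room temperature with preformed BAZ2B/acetyl-K14 H3 peptide complex (50 nM each). Proximity signal was measured by AlphaScreen after 20 min with beads.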
Numbers stand for hits; 0 = inactive; ? = inconclusive; - = no result given; [ ] = dose if it differs, or a comment. In the library only some 12% were active in any assay of this set; here they are far more common. Calls follow the shape of the dose curve; as a rule, active = well fitted curve in the direction sought with a large enough effect; inconclusive = small, poorly fitted or top-dose-only effect, or another doubt; inactive = no such curve, though single readings can be large; an effect the other way counts as inactive or inconclusive.

SMILES	L3MBTL1 block	HP1b chromo inh	JMJD2A Tudor inh	G9a block	Sfp PPTase inh	BAZ2B inh
O=C(N/N=C/c1cccs1)c1cc(-c2ccc(Cl)s2)[nH]n1	-	0	?	50µM	0	?
COCC(C)NCc1ccc(C)cc1C (stereo not given)	0	0	4.47µM	11.2µM	0	0
O=C(/C=C/c1ccccc1)c1ccccn1	0	0	0	?	28µM	0
CN(C)c1ccc(/C=c2\sc3nc(-c4ccccc4)nn3c2=O)cc1	0	-	-	0[12.7 µM]	0	0
COc1ccc(OC)c(CN2CCN(Cc3cc(OC)c(OC)c(OC)c3)CC2)c1	0[2.29 µM]	?	22µM	0[0.501 µM]	0	79µM
OC(COc1ccccc1)CSc1ncn[nH]1 (stereo not given)	-	0	0	0[12.7 µM]	0	0
C=CCNC(=S)NNC(=O)COc1ccc(Cl)cc1Cl	0	0	?	10µM	0	0
COC(=O)C1=C(C(=O)OC)[C@@H]2N(C)c3ccccc3[C@@]23C[C@@H](C(=O)OC)N(S(=O)(=O)c2ccc([N+](=O)[O-])cc2)C3=N1	-	-	-	-	0	-
O=C(CSc1nc2ccccc2c(=O)n1-c1ccc(F)cc1)Nc1ccc(N2CCOCC2)cc1	0	0	0	45µM	0	0
COc1ccc(S(=O)(=O)N2CCOC2CNC(=O)C(=O)NCCCn2ccnc2)cc1OC (stereo not given)	0	0	0	0	0	22µM
Cc1ccc(C(=O)C2=C(O)C(=O)N(c3ncccn3)C2c2cccc(Cl)c2)o1 (stereo not given)	0	-	-	10µM	?	?
CCN1C(=O)/C(=C2\SC(=S)N(CC3CCCO3)C2=O)c2ccccc21 (stereo not given)	-	-	-	4µM	0	10µM
c1ccc(CN=C2NN=C(c3cc4ccccc4o3)CS2)cc1	0	0	0	?	0	?
Clc1ccc(-c2csc(Nc3ccccc3)[n+]2Cc2ccco2)c(Cl)c1	0	?	0	32µM	?	25µM
Clc1nssc1=Nc1ccc(Br)cc1	-	32µM	25µM	3.2µM	10µM	22µM
Cc1ccc(S(=O)(=O)n2nc(-c3ccc(Cl)cc3)nc2NCc2ccco2)cc1	0[11.4 µM]	0	0	0[12.7 µM]	0	0
CCOCCCn1c(SCC(=O)Nc2cc(C)ccc2C)nc2c(oc3ccccc32)c1=O	-	0	0	0	-	0
COc1cccc(-c2cn3nc4c(nc3n2)CCCC4)c1	0	0	0	0	79µM	0
O=C(O)c1ccc(CNC(=O)c2ccc3c(c2)C(=O)N(Cc2cccnc2)C3=O)cc1	-	0	0	0	0	0
COc1ccc(CN2CCN(S(=O)(=O)c3ccc(F)cc3)CC2)c(OC)c1OC	-	0	1.4µM	28µM	0	?
NNC(=O)Nc1cccc(C(F)(F)F)c1	0	0	0	0	0	0
O=C(O)CCn1c(-c2ccccc2)cc2c1CCCC2=O	0	0	0	50µM	0	0
Cc1ccc(-c2nnc3ccccc3c2C(=O)Nc2ccccc2F)cc1	-	0	0	0	-	0
C=C(C)C1CC=C(CN2CCC(C(=O)OCC)CC2)CC1 (stereo not given)	0	?	2.51µM	?	0	0
Cc1nn(-c2ccc(N3CCOCC3)nn2)c(C)c1CCC(=O)NCc1ccc(Cl)cc1	-	0	0	0	-	0
CCC/C(=N/NC(=O)c1nnn(-c2nonc2N)c1CN1CCCCC1)c1ccccc1	-	0	?	-	-	-
N#C/C(=N\Nc1cccc(C(F)(F)F)c1)C(=O)c1ccsc1	0	0	50µM	40µM	0	40µM
Brc1ccc(-c2noc(COc3ccc4ccccc4c3)n2)o1	-	0	0	44.7µM	?	?
CC(=O)N1c2ccc(S(=O)(=O)NCC3CCC(C(=O)NCCC(C)C)CC3)cc2CC1C (stereo not given)	-	0	0	0	-	0
O=C(c1ccccc1)c1ccccc1C(=O)c1ccccc1	0	0	0	0[0.501 µM]	0	0

From PubChem BioAssay
